ELG1 genotox – inducers of genotoxicity in HEK293T ELG1-luciferase cells; HEK293T ELG1-luciferase reporter, luminescence, 16 h; 1.3% of 330,000 active; Potency, µM (highest dose often 46 µM), inactives show top-dose activity change, positive = activation, hits mostly activators; also: % of control where 0% means no effect; nearly all actives have a fitted effect of over 60% in size
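Step 1: seed 2,000 HEK293T ELG1-luciferase cells per well. Step 2: add compound or DMSO, incubate 16 hr at 37 °C. Step 3: ONE-Glo, 30 min at room temperature, read luminescence.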
Rab9 prom act – Rab9 promoter activation. Potency, µM (titrated, usually from 9.22 µM), without a hit: at the top dose activation, negative = inhibition, most hits filed as activators. AID 485297. 2.8% of 320,000 active. Huh7 Rab9 promoter-luciferase reporter, luminescence, 24 h; also: % of control where 0% means no effect; nearly all actives have a fitted effect of over 60% in size
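Quantitative HTS format; Huh7 Rab9-luciferase reporter cells (1500/well) receive compound 2 h post-plating, incubate 24 h at 37 °C, then get luciferase reagent for 10 min before luminescence reading.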
FLuc modulator – firefly luciferase modulation, counter-screen for miR-21 project | P08659 | purified FLuc, Km substrates, luminescence inhibition | 6.9% of 360,000 active | Potency, µM (top dose mostly 57.5 µM), inactives show top-dose activity change, negative = inhibition, actives largely listed as inhibitors;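 also: plate controls were vehicle for no effect and reference inhibitor for full effect; nearly all actives have a fitted effect of over 55% in size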
Target sequence (P08659 whole entry, looked up): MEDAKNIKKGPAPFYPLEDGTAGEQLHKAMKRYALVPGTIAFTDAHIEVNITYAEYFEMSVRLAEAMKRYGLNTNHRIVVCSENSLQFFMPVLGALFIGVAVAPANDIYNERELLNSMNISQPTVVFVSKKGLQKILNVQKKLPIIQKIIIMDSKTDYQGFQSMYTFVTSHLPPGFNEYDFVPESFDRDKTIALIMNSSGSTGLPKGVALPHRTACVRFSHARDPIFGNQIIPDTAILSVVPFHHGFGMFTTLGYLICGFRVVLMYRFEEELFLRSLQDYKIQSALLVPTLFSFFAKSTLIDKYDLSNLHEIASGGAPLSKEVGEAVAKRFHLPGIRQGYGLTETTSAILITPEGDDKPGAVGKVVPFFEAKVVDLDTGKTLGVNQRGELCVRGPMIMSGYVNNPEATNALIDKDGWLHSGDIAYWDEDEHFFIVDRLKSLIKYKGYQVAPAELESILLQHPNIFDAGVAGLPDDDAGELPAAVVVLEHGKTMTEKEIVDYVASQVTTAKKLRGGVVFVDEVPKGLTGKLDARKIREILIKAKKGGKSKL
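Purified P. pyralis luciferase (10nM final) with 10uM D-luciferin and 10uM ATP (Km levels) in 50mM Tris acetate pH 7.5, 10mM Mg acetate, 0.01% Tween-20, 0.05% BSA; qHTS 6-point titration, ~60 µM downward; luminescence read.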
SMN2 splice enh – SMN2 splice variant enhancement; HEK293 SMN2-luciferase splicing reporter, luminescence, 30-36 h; Potency, µM (titrated, usually from 46.1 µM), inactives show at the highest dose activity change, positive = activation, usual class: activators; 2.8% of 210,000 active; also: % of control where 0% means no effect; nearly all actives have a fitted effect of over 55% in size
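HEK293 cells carry an SMN2 […]–luciferase reporter in which exon 7 inclusion puts luciferase in frame. Cells were plated 10-12 h before compound addition, then incubated 30-36 h at 37C. ONE-Glo luminescence was read; sodium butyrate at 4.5 mM final served as control.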
NPC1 promoter act – NPC1 promoter activation; Huh7 NPC1 promoter luciferase reporter, 24 h; 2.4% of 320,000 active; AID 485313; Potency, µM (doses to about 9.22 µM), inactives show at the top dose activation, actives largely listed as activators; also: % of control where 0% means no effect; nearly all actives have a fitted effect of over 60% in size
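NPC1 promoter–luciferase Huh7 cells; 24 h compound; luminescence.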
uPA surface inh – cell surface uPA generation inhibition; cell surface uPA generation assay, qHTS; Potency, µM (series often up to 38.3 µM), for the others: at the top dose activity change, negative = inhibition, most hits filed as inhibitors; 0.31% of 330,000 active; AID 540303; active = well fitted inhibition curve with a large enough effect; inconclusive = small, poorly fitted or top-dose-only effect; inactive = no such curve, though single readings can be large or run the other way; tested in mouse RAW 264.7 cells; also: % is scaled to controls: 0 for no effect and ±100 for the full control effect; nearly all actives have a fitted effect of over 55% in size
* hit, by the source's call; ? = inconclusive; · = not tested or not shown; [ ] = dose if it differs, or a comment. Rows were chosen to be rich in hits. Some 7.3% of all compounds tested hit in one or more screens of this group. Unless noted, calls follow the shape of the dose curve; as a rule, active = well fitted curve in the direction sought with a large enough effect; inconclusive = small, poorly fitted or top-dose-only effect, or another doubt; inactive = no such curve, though single readings can be large; an effect the other way counts as inactive or inconclusive. Potency is read from the fitted curve at half-maximal effect.

SMILES | ELG1 genotox | Rab9 prom act | FLuc modulator | SMN2 splice enh | NPC1 promoter act | uPA surface inh
O=C1ON=C(c2ccccc2)/C1=C/c1ccc(O)c(O)c1 | ? | -8% | ? | · | -7% | ?
CN1C(=CC=C2C=C(I)C(=O)C(I)=C2)C(C)(C)c2ccccc21 | -5% | -20% | 21µM* | · | -3% | -1%
O=C(O)c1ccc(/C=N/NC(=O)c2cc3c(ccc4ccccc43)o2)cc1 | 0% | 11% | 6µM* | · | -2% | 0%
Clc1ccc(-c2nnc3sc(-c4ccc(Br)o4)nn23)c(Cl)c1 | 1% | -6% | 7% | -3% | -3% | 4%
Cc1cc(C)nc(Nc2n[nH]c(COc3cccc4ccccc34)n2)n1 | 0% | -16% | 10% | 2% | -27% | -5%
O=C(Nc1ccc(-c2nnc(-c3ccccc3)o2)cc1)C(F)(F)F | ? | 1.3µM* | ? | · | 1.6µM* | -1%
CC1CCN(Cc2c(O)ccc3c(=O)c(-c4nc5ccccc5s4)c(N)oc23)CC1 | -1% | -4% | 11µM* | 20% | -4% | 3%
O=C1N=C(N2CCCCC2)S/C1=C\c1ccccc1F | ? | ? | ? | · | ? | -5%
CCN(CC)c1ccc(NC(=O)Nc2ccccc2)cc1 | 10µM* | 3.2µM* | 0.95µM* | · | 0.89µM* | -15%
O=S(=O)(c1ccc(OCc2nc3ccccc3s2)c(Cl)c1)N1CCOCC1 | 9.2µM* | ? | -19% | 19% | ? | 4%
COc1ccc2c(c1)cc(C(=O)N/N=C/c1c(O)c(C(=O)O)cc3ccccc13)n2C | 2% | 0% | 2.4µM* | · | 0% | 5%
CCCCC(=O)Nc1c(C(=O)N2CCN(c3ccccc3)CC2)oc2ccccc12 | · | · | -2% | · | · | ·
O=C(CCC1N=C2c3ccccc3N=C(SCc3cccc(Cl)c3)N2C1=O)NCc1cccs1 (centres undefined) | · | · | 5% | · | · | ·
Clc1cccc(Nc2nc(-c3cccnc3)cs2)c1 | ? | 21% | 13µM* | 5% | 1% | -3%
COc1ccc(CCNS(=O)(=O)c2ccc(F)c(C(=O)Nc3ccc(Cl)cc3)c2)cc1OC | · | · | -8% | · | · | ·
CN(C)CCC[C@@H]1c2ccccc2Oc2ccc(C(F)(F)F)cc21 | · | · | · | -5%[9.22 µM] | · | ·
Cc1ccn2c(Nc3ccc4c(c3)OCO4)c(-c3ccc(C)o3)nc2c1 | · | · | 24µM* | 1% | · | ·
c1cncc(CSc2ccc(-c3ccc4c(c3)OCO4)nn2)c1 | 17% | 2.8µM* | 17µM* | 1% | 3.2µM* | -6%
CCCN1C(=O)c2cccc3c(N4CCCCC4)ccc(c23)C1=O | ? | ? | 11µM* | 6%[1.84 µM] | 20% | 4%
CC(Sc1ncnc2c1cnn2-c1ccccc1)C(=O)NCC1CCCO1 (centres undefined) | 2% | -4% | ? | · | -5% | -6%
Clc1cccc(-c2ccc(C=Nc3ccc(N4CCOCC4)cc3)o2)c1 | 3% | -11% | 11µM* | -28% | 3% | -4%
Cc1cccc(N=Nc2ccc(O)c3ncccc23)c1 | 12µM* | -3% | 11µM* | -51% | 13% | -8%
CCN(CC)C(=O)C1CCCN(c2ncnc3c2cnn3-c2ccc(Cl)cc2)C1 (centres undefined) | -10% | -5% | 17µM* | · | -8% | 6%
Cc1cccc(C(=O)n2nc(C)c(S(=O)(=O)N3CCOCC3)c2C)c1 | · | · | -9% | · | · | ·
CC(C)(C)c1cc(NC(=O)Nc2ccccc2)no1 | ? | 1.3µM* | 4.8µM* | · | 1.4µM* | ?
Fc1ccc(N=Cc2ccc[nH]2)cc1 | 1% | -4% | -9% | · | 0% | 1%
O=C(Nc1ccccc1[N+](=O)[O-])C1COc2ccccc2O1 (centres undefined) | ? | 3.5µM* | 9.5µM* | · | 2.8µM* | -1%
Cc1ccc(-c2nc3ccc(Cl)cn3c2Nc2ccc3c(c2)OCCO3)o1 | · | · | -3% | 6% | · | ·
O=C1CSC(=Nc2ccccc2Cl)N1 | 11% | 1% | -16% | -11% | -1% | 5%

Screening results as filed in PubChem BioAssay.
